PubChem BioAssay (NCI)
The panel holds about 83,000 compounds, 20% with a hit somewhere; the sample as a whole holds those more often.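 96-well plates, one dose, 48 hours. Percent growth reported; active if below 10.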 Unmarked numbers belong to inactive results. Active and inactive are the calls of the source.

Key:
Test in all cases: NCI-60 one-dose screen, 48 h (100 = growth as untreated, 0 = no growth, -100 = all killed)
Conditions in all cases: 10 µM unless noted
[1] = system: NCI-H23 lung
[2] = system: NCI-H226 lung
[3] = system: NCI-H322M lung
[4] = system: HOP-62 NSCLC
[5] = system: NCI-H460 lung
[6] = system: HOP-92 NSCLC
[7] = system: NCI-H522 lung
[8] = system: A549/ATCC NSCLC
[9] = system: 786-0 renal
[10] = system: COLO 205 colon
[11] = system: DU-145 prostate
[12] = system: MALME-3M melanoma
[13] = system: MDA-MB-231 breast
[14] = system: RXF 393 renal
[15] = system: SF-268 CNS
[16] = system: SF-295 CNS
[17] = system: SF-539 CNS
[18] = system: UACC-257 melanoma
[19] = system: M14 melanoma

O=Cc1ccc(-c2cn3ccnc3c(-c3ccc4ncn(Cc5ccccc5)c4c3)n2)cc1
growth [1]: 45.5%
growth [2]: 99.5%
growth [3]: 88.8%
growth [4]: 76.2%
growth [5]: 62.2%
growth [6]: 57%
growth [7]: 74.7%
growth [8]: 103%
growth [9]: 53.3%
growth [10]: 126%
growth [11]: 75.7%
growth [12]: 113%
growth [13]: 40.8%
growth [14]: 75%
growth [15]: 72.9%
growth [16]: 76.9%
growth [17]: 68.5%
growth [18]: 122%
growth [19]: 77%

Cn1c(N2NC(=O)C(N=Nc3ccc(S(N)(=O)=O)cc3)C2=O)nc(-c2ccco2)c(C#N)c1=O (centres undefined)
growth [1]: 70%
growth [2]: 94.9%
growth [3]: 107%
growth [4]: 96.4%
growth [5]: 103%
growth [6]: 32.3%
growth [7]: -40.5% (active)
growth [8]: 109%
growth [9]: 100%
growth [10]: 77.1%
growth [11]: 95.7%
growth [12]: 74.7%
growth [13]: 93.8%
growth [14]: -3.8% (active)
growth [15]: 98.8%
growth [16]: 123%
growth [17]: 96.7%
growth [18]: 88.7%
growth [19]: 91.9%

COc1ccc(-c2nc([C@@H](C)Sc3nc(N)cc(N)n3)c(C)s2)cc1OCCN1CCOCC1
growth [1]: 103%
growth [2]: 95.7%
growth [3]: 109%
growth [4]: 94.5%
growth [5]: 110%
growth [6]: 95.3%
growth [7]: 87%
growth [8]: 96.2%
growth [9]: 104%
growth [10]: 116%
growth [11]: 111%
growth [12]: 102%
growth [13]: 66.6%
growth [14]: 96%
growth [15]: 102%
growth [16]: 97.6%
growth [17]: 111%
growth [18]: 100%
growth [19]: 114%

C[C@H](c1nc2ccc(N)cc2[nH]1)[C@H]1CC[C@H]2[C@@H]3CCC4=CC(=O)CC[C@]4(C)[C@H]3CC[C@]12C
growth [1]: 85.8%
growth [2]: 91%
growth [3]: 91.7%
growth [4]: 96.2%
growth [5]: 97.1%
growth [6]: 43.9%
growth [7]: 84.3%
growth [8]: 96.7%
growth [9]: 59.4%
growth [10]: 81.4%
growth [11]: 88.8%
growth [12]: 101%
growth [13]: 91.5%
growth [14]: 44.6%
growth [15]: 82.2%
growth [16]: 57.1%
growth [17]: 53.8%
growth [18]: 96.4%
growth [19]: 89.5%

C=C(C)[C@@H]1CC[C@]2(C(=O)N[C@H](CO)Cc3ccccc3)CC[C@]3(C)[C@H](CC[C@@H]4[C@@]5(C)CCCNC(C)(C)[C@@H]5CC[C@]43C)[C@@H]12
growth [1]: -71.9% (active)
growth [2]: -55.7% (active)
growth [3]: -86% (active)
growth [4]: -86.2% (active)
growth [5]: -86.2% (active)
growth [6]: -88.5% (active)
growth [7]: -79.2% (active)
growth [8]: -83.1% (active)
growth [9]: -90.7% (active)
growth [10]: -83.4% (active)
growth [11]: -87.4% (active)
growth [12]: -82.9% (active)
growth [13]: -87.1% (active)
growth [14]: -91.5% (active)
growth [15]: -81.2% (active)
growth [16]: -91.8% (active)
growth [17]: -87.7% (active)
growth [18]: -88.8% (active)
growth [19]: -90.2% (active)

CC(=O)[C@@H]1CC[C@]2(CO)CC[C@]3(C)[C@H](CC[C@@H]4[C@@]5(C)CCCNC(C)(C)[C@@H]5CC[C@]43C)[C@@H]12
growth [1]: 94.6%
growth [2]: 107%
growth [3]: 88.8%
growth [4]: 111%
growth [5]: 100%
growth [6]: 88.7%
growth [7]: 91.6%
growth [8]: 112%
growth [9]: 93.6%
growth [10]: 106%
growth [11]: 101%
growth [12]: 92.9%
growth [13]: 107%
growth [14]: 104%
growth [15]: 91.2%
growth [16]: 105%
growth [17]: 105%
growth [18]: 123%
growth [19]: 93.6%

C[C@@H](Nc1ncnc2ccc(-c3cnc(N)nc3)cc12)c1ccc(F)cc1
growth [1]: 85.9%
growth [2]: 89.1%
growth [3]: 37.8%
growth [4]: 57.7%
growth [5]: 99.2%
growth [6]: 49.6%
growth [7]: 66.3%
growth [8]: 74%
growth [9]: 68.9%
growth [10]: 112%
growth [11]: 47.9%
growth [12]: 85.2%
growth [13]: 59.6%
growth [14]: 34.7%
growth [15]: 64.1%
growth [16]: 81.7%
growth [17]: 95.3%
growth [18]: 94.8%
growth [19]: 82.7%

COc1ccc(/C=C/c2nc(Nc3cccc(NC(C)=O)c3)c3ccccc3n2)cc1
growth [1]: 87.6%
growth [2]: 82.3%
growth [3]: 45.5%
growth [4]: 82.1%
growth [5]: 84.3%
growth [6]: 69.4%
growth [7]: 75.9%
growth [8]: 55.4%
growth [9]: 88.9%
growth [10]: 105%
growth [11]: 88.7%
growth [12]: 102%
growth [13]: 85.3%
growth [14]: 104%
growth [15]: 92.1%
growth [16]: 83.1%
growth [17]: 98.5%
growth [18]: 95.6%
growth [19]: 72.9%

COc1ccc(/C=C2\COc3ccc(-c4ccccc4)cc3C2=O)c(OC)c1
growth [1]: 77.9%
growth [2]: 86.6%
growth [3]: 90.2%
growth [4]: 120%
growth [5]: 83.4%
growth [6]: 109%
growth [7]: 39.7%
growth [8]: 90.9%
growth [9]: 83.2%
growth [10]: 124%
growth [11]: 102%
growth [12]: 91.6%
growth [13]: 93%
growth [14]: 83%
growth [15]: 97.7%
growth [16]: 190%
growth [17]: 97.3%
growth [18]: 82.8%
growth [19]: 92.6%

Cc1nnc2c(Cc3ccccc3)nc3ccccc3n12
growth [1]: 91.3%
growth [2]: 84.9%
growth [3]: 100%
growth [4]: 108%
growth [5]: 100%
growth [6]: 82.4%
growth [7]: 107%
growth [8]: 97.9%
growth [9]: 98.6%
growth [10]: 113%
growth [11]: 97.7%
growth [12]: 109%
growth [13]: 96.1%
growth [14]: 95.4%
growth [15]: 89.9%
growth [16]: 99.7%
growth [17]: 95.8%
growth [18]: 104%
growth [19]: 99%

COc1cc(CC(=O)n2ncc3ccc(N)cc32)cc(OC)c1OC
growth [1]: 91.4%
growth [2]: 94.9%
growth [3]: 88.5%
growth [4]: 94.8%
growth [5]: 102%
growth [6]: 99%
growth [7]: 85.6%
growth [8]: 98.9%
growth [9]: 97.5%
growth [10]: 109%
growth [11]: 105%
growth [12]: 85.7%
growth [13]: 79.2%
growth [14]: 108%
growth [15]: 93.5%
growth [16]: 91.3%
growth [17]: 88.4%
growth [18]: 105%
growth [19]: 102%

N#C/C(=C\c1cccc(C#N)c1)c1ccccc1
growth [1]: 101%
growth [2]: 105%
growth [3]: 104%
growth [4]: 92.9%
growth [5]: 104%
growth [6]: 120%
growth [7]: 95.6%
growth [8]: 88.8%
growth [9]: 105%
growth [10]: 104%
growth [11]: 101%
growth [12]: 98.9%
growth [13]: 102%
growth [14]: 108%
growth [15]: 99%
growth [16]: 99.5%
growth [17]: 99.4%
growth [18]: 99.2%
growth [19]: 104%

CNCCOc1nc2c3cnccc3cc(-c3cc(OC)c(OC)c(OC)c3)c2c2ccncc12
growth [1]: -49.1% (active)
growth [2]: -42.5% (active)
growth [3]: -4.74% (active)
growth [4]: -39% (active)
growth [5]: -46.8% (active)
growth [6]: -20.8% (active)
growth [7]: -62.7% (active)
growth [8]: -8.59% (active)
growth [9]: -96.7% (active)
growth [10]: -61.2% (active)
growth [11]: -13.7% (active)
growth [12]: -80.2% (active)
growth [13]: -9.1% (active)
growth [14]: -85.7% (active)
growth [15]: -9.41% (active)
growth [16]: -20.7% (active)
growth [17]: -59.5% (active)
growth [18]: -43.1% (active)
growth [19]: -67.8% (active)

O=C(Cn1c(C(=O)c2ccccc2)nc2ccccc21)c1ccc(F)cc1
growth [1]: 67.3%
growth [2]: 84%
growth [3]: 75%
growth [4]: 78.2%
growth [5]: 98.6%
growth [6]: 77.3%
growth [7]: -9.34% (active)
growth [8]: 79.3%
growth [9]: 75.9%
growth [10]: 119%
growth [11]: 96.6%
growth [12]: 57.2%
growth [13]: 46.7%
growth [14]: 45.5%
growth [15]: 73.3%
growth [16]: 62.9%
growth [17]: 78.8%
growth [18]: 75.2%
growth [19]: 44%

CCc1c2c(nc3ccc(OCc4ccc(B(O)O)cc4)cc13)-c1cc3c(c(=O)n1C2)COC(=O)[C@]3(O)CC
growth [1]: -35.8% (active)
growth [2]: -21.4% (active)
growth [3]: 15.7%
growth [4]: -17% (active)
growth [5]: 2.12% (active)
growth [6]: -4.54% (active)
growth [7]: -9.3% (active)
growth [8]: 7.22% (active)
growth [9]: -13.7% (active)
growth [10]: 13.6%
growth [11]: 9.26% (active)
growth [12]: -7.08% (active)
growth [13]: 28.8%
growth [14]: -45.5% (active)
growth [15]: 7.54% (active)
growth [16]: 1.47% (active)
growth [17]: -7.49% (active)
growth [18]: -12.2% (active)
growth [19]: 1.07% (active)

COc1ccc2c(c1)oc1c(C)c3c(c(C)c12)C(=O)N(CCN1CCOCC1)C3=O
growth [1]: 101%
growth [2]: 96.4%
growth [3]: 90.9%
growth [4]: 101%
growth [5]: 101%
growth [6]: 106%
growth [7]: 29.8%
growth [8]: 90.8%
growth [9]: 102%
growth [10]: 109%
growth [11]: 107%
growth [12]: 100%
growth [13]: 86.2%
growth [14]: 93.9%
growth [15]: 99.5%
growth [16]: 110%
growth [17]: 100%
growth [18]: 93.8%
growth [19]: 104%
